# HPGD inh: inhibitors of human 15-hydroxyprostaglandin dehydrogenase (HPGD) | P15428 | purified HPGD, NADH fluorescence kinetic, PGE2 substrate | Potency, µM, for the others: top-dose activity change, negative = inhibition, usual class: inhibitors | 150,000 compounds, 4.3% hits | AID 894; further: potency means the concentration at half of the fitted maximal effect
#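 NADH formation kinetics: reaction with 30 uM PGE2 and 1 mM NAD+ (final), 20 nM enzyme, Tris-HCl pH 8 with Tween 20, after 15 min compound preincubation at room temperature. Fluorescence change, last versus first of five reads.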
# ALDH1A1 inh: blocks purified human ALDH1A1 activity; P00352; Purified ALDH1A1, NADH fluorescence, propionaldehyde substrate; Potency, µM (titrated, usually from 75.3 µM), without a hit: at the highest dose activity, negative = inhibition, usual class: inhibitors; 220,000 compounds, 7.3% hits; AID 1030;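 further: potency means the concentration at half of the fitted maximal effect; plate controls were no enzyme wells and a reference inhibitor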
# Target sequence (P00352 whole entry, looked up): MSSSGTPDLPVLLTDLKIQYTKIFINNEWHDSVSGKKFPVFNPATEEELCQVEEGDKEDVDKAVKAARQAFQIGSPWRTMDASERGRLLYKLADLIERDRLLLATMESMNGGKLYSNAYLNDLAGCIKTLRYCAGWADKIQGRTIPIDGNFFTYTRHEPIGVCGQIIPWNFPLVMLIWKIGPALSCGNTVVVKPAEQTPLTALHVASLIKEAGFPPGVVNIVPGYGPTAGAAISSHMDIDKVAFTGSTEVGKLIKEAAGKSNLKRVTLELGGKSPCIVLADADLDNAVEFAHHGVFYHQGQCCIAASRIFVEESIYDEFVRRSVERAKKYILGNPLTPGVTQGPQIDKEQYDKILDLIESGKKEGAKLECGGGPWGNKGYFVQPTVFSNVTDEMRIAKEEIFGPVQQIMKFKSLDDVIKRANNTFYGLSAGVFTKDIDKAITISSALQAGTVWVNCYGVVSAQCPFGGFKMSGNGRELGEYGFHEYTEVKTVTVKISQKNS
# PNC inhibitor: blocks assembly of the perinucleolar compartment. activity change (PNC), negative = inhibition, % at 10 µM. PC3M PTB-GFP, PNC prevalence imaging, 16 h; active compounds read low. AID 2417. 140,000 compounds, 3.1% hits;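 active means readout at or below -70, meaning at least 70% loss of cells showing the perinucleolar compartment, a nuclear body marking cancer cells; inconclusive means readout between -30 and a set limit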;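 further: plate controls were DMSO wells for no effect and camptothecin positive control wells for full effect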
#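 Read-out is percentage of cells bearing a perinucleolar compartment, from automated 20x imaging of fixed, Hoechst-stained PC3M PTB-GFP cells. Cells were seeded 4 h, then exposed 16 h to compound (23 nl of library stock) in duplicate plates.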
# Starred values were filed as active, the others as inactive; ? = inconclusive; · = not tested or not shown; [ ] = dose if it differs, or a comment. An excerpt weighted towards active compounds, which were near 11% of everything screened. Unless noted, the call rests on the fitted dose curve; in most records, active means well fitted inhibition curve with a large enough effect (not every such curve was filed as active); inconclusive means small, poorly fitted or top-dose-only effect, or another doubt; inactive means no such curve, though single readings can be large or run the other way. Unless noted, on the % scale 0 is the no-effect control and ±100 the full control effect.
SMILES,HPGD inh,ALDH1A1 inh,PNC inhibitor
O=C1c2ccccc2-c2ccc(N(Cc3ccc(Br)cc3)Cc3ccc(Br)cc3)cc21,-4%,1%[13.5 µM],·
CN(C)/C=C(\C#N)C(=O)N/N=C(\CC(=O)C(F)(F)F)c1ccco1,·,-9%,·
O=C(COC(=O)Cc1cn2ccsc2n1)NC12CC3CC(CC(C3)C1)C2,0%,-6%,-14
O=S(=O)(c1ccccc1)c1nc(-c2ccco2)oc1N1CCCCCC1,?,0.2µM*,13
CCOCC(=O)Nc1cccc(C(=O)OCC)c1,-5%,?,-9
Cc1ccc(C(=O)NCC(=O)OCC(=O)c2ccc3c(c2)NC(=O)CO3)cc1,·,-2%,·
COc1ccc(-c2nc(-n3c(C)c(C(C)=O)c(C(C)=O)c3C)sc2C)cc1,-17%,?,22
CCCC(=O)Nc1ccc(S(=O)(=O)N2CCOCC2)cc1,-4%,3.2µM*,?
COC(=O)[C@H](CCSC)NC(=O)Nc1ccc(S(N)(=O)=O)cc1,·,10%,·
COC(=O)c1c(S(=O)(=O)NCc2ccccc2)sc(C(=O)O)c1C,-7%,?,-4
O=C(CCN1C(=O)C2C3CCC(C3)C2C1=O)Nc1ccc([N+](=O)[O-])cc1 (configuration not stated),·,3.5µM*,·
COC(=O)N1C2=C(c3ccccc3[C@@H]1CC(=O)Nc1ccc3ccc4cccc5ccc1c3c45)[C@@H]1C(=O)N(c3ccccc3)C(=O)[C@@H]1[C@H](C)C2,?,10%[13.5 µM],·
O=C(c1nn2c(C(F)(F)F)cc(-c3cccs3)nc2c1Br)N1CCCc2ccccc21,-11%,-3%,?
COC(=O)CN1C(=O)S/C(=C/c2ccc(N3CCCCC3)o2)C1=O,-11%,0.28µM*,8
Cc1ccc(N(CC(O)COCc2ccco2)S(=O)(=O)c2ccc(C)cc2)cc1 (configuration not stated),-20%,3.2µM*,-20
Cc1ccc(OCC(=O)NCc2ccco2)cc1C,20µM*,?,?
O=C(CN1C(=O)CCC1=O)NCC12CC3CC(CC(C3)C1)C2,-5%,1.1µM*,22
Cc1ccc2nc(NC(=O)CSCc3ccccc3)sc2c1,-6%,12%,-12
O=[N+]([O-])c1ccc(-c2csc(N/N=C/c3cccnc3)n2)cc1,·,-7%,·
CC(=O)Nc1cccc2c1C(=O)N(c1cccc(OC(C)=O)c1)C2=O,·,-4%,·
c1ccc(CN2CCOCC2)cc1,-5%,6%,-22
CCOC(=O)CSc1nc2sc3c(c2c(=O)[nH]1)CC(C)(CC)OC3 (configuration not stated),-9%,?,17
O=c1[nH]c2ccccc2nc1C(Nc1ccccc1)c1ccccc1 (configuration not stated),·,13%,·
O=C(CC1SC(=Nc2ccccc2)N(Cc2ccccn2)C1=O)Nc1ccc(Br)cc1 (configuration not stated),?,7.1µM*,?
S=c1[nH]nc(-c2cc(-c3ccccc3)n[nH]2)n1/N=C/c1ccc(Cl)cc1,·,0%,·
SMILES,HPGD inh,ALDH1A1 inh,PNC inhibitor
COc1cccc(NC(=O)Nc2cccs2)c1,-21%,?,32
O=C(O)c1cccc(S(=O)(=O)NCc2cccs2)c1,-7%,-5%,-12
CCCN(CCC)CCCNC(=S)Nc1ccc2nc3n(c(=O)c2c1)CCCCC3,-6%,-6%,-15
CC1CCCC(NC(=O)COC(=O)CCC2CCCC2)C1C (configuration not stated),?,11µM*,?
CCOC(=O)C(C(=O)NCCCN1CCOCC1)C1CCCCC1 (configuration not stated),-8%,1%,-100*
Cc1c(NC(=S)NC(NC(=O)C(C)C)C(Cl)(Cl)Cl)c(=O)n(-c2ccccc2)n1C (configuration not stated),-4%,-2%,79
Cc1ccn2cc(CNC(=O)c3ccc(Br)o3)nc2c1,16µM*,1%,-19
Cc1ccc(/C=N/NC(=O)Cc2cccn2C)s1,7.1µM*,3%,20
O=C(NNC(=O)c1c(F)cccc1F)c1sccc1-n1cccc1,·,-1%,·
CC(=C1C(=O)c2ccccc2C1=O)N1CCN(Cc2ccccc2)CC1,2%,10µM*,?
CCNC(=O)C1CN(S(=O)(=O)c2ccccc2)CCN1S(=O)(=O)c1ccccc1 (configuration not stated),-4%,?,5
CC1(C)CC2C1CC[C@]1(C)CCC3C(C(=O)O)CC(=O)O[C@]32C1 (some centres not stated),-9%,23%,·
CCCCOc1ccc(C(=O)CCN2CCOCC2)cc1,·,0.28µM*,·
CCC(CC)C(=O)Nc1cccc(C(=O)Nc2nccs2)c1,-12%,0%,-4
Cc1ccc(S(=O)(=O)N2CCN(C(=O)c3c(C)nn(-c4ccccc4)c3Cl)CC2)cc1,-11%,-4%,-19
CCCCC1(CCCC)NC(=S)N(Nc2ccc(C)cc2)C1=O,-10%,-3%,-90*
